Assay in all cases: glycan array binding signal (z-score within array); higher = stronger binding
What all share (details): glycan notation: IUPAC condensed, linker removed

Assay [1] concerns the target Fuc(a1-2)Gal(b1-4)Glc. In a few lines: (§1)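 Columns mapping to the same glycan were averaged after glycan names were converted to IUPAC-condensed notation. The data come from 3228 arrays in the Consortium for Functional Glycomics database, limited to those with an available protein sequence. Binding is reported as a within-array Z-score averaged across arrays of one protein sequence and across linkers.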

Assay [2] has as its target Fuc(a1-2)Gal(b1-4)GlcNAc(b1-3)Gal(b1-4)GlcNAc(b1-3)Gal(b1-4)GlcNAc. Summed up: as §1
Assay [3] deals with Fuc(a1-2)[Gal(a1-3)]Gal(b1-4)GlcNAc. Summed up:
as §1

For assay [4], the target named is Fuc(a1-3)[Gal(b1-4)]GlcNAc(b1-2)Man(a1-6)[Gal(b1-4)GlcNAc(b1-2)Man(a1-3)]Man(b1-4)GlcNAc(b1-4)GlcNAc. Summed up: as §1
For assay [5], the target named is Fuc(a1-3)[Gal(b1-4)]GlcNAc(b1-4)Gal(b1-4)[Fuc(a1-3)]GlcNAc. In a few lines:
as §1

Assay [6] addresses Gal(a1-3)GalNAc. Summed up: as §1
Assay [7] concerns the target Gal(b1-3)[Fuc(a1-4)]GlcNAc. In a few lines:
as §1

Assay [8] concerns the target Gal(b1-4)GalNAc(a1-3)[Fuc(a1-2)]Gal(b1-4)GlcNAc. In a few lines: as §1
In assay [9] the target is Gal(b1-4)GlcNAc. In a few lines: as §1
For assay [10], the target named is Gal(b1-4)GlcNAc(b1-2)Man(a1-3)[Gal(b1-4)GlcNAc(b1-2)Man(a1-6)]Man(b1-4)GlcNAc(b1-4)GlcNAc. Summed up:
as §1

Assay [11] addresses Gal(b1-4)GlcNAc(b1-3)Gal(b1-3)GlcNAc. Summed up:
as §1

The target of assay [12] is Glc(a1-6)Glc(a1-6)Glc. Summed up:
as §1

In assay [13] the target is GlcA(b1-6)Gal. In a few lines:
as §1

Assay [14] addresses GlcNAc(b1-2)Gal(b1-3)GalNAc. Summed up: as §1
Assay [15] concerns the target Man(a1-3)[Man(a1-6)]Man(b1-4)GlcNAc(b1-4)GlcNAc. Summed up:
as §1

Assay [16] addresses Man(a1-6)Man. Summed up:
as §1

The target in assay [17] is Neu5Ac(a2-3)Gal(b1-3)[Fuc(a1-4)]GlcNAc. Summed up: as §1
Assay [18] has as its target Neu5Ac(a2-3)Gal(b1-4)GlcNAc(b1-2)Man(a1-3)[GlcNAc(b1-2)Man(b1-4)GlcNAc(b1-2)Man(a1-6)]Man(b1-4)GlcNAc(b1-4)GlcNAc. Summed up: as §1
The target in assay [19] is Neu5Ac(a2-3)Gal(b1-4)GlcNAc(b1-2)Man(a1-3)[Neu5Ac(a2-6)Gal(b1-4)GlcNAc(b1-2)Man(a1-6)]Man(b1-4)GlcNAc(b1-4)GlcNAc. Summed up:
as §1

In assay [20] the target is Neu5Ac(a2-6)Gal(b1-4)GlcNAc. Summed up: as §1
In assay [21] the target is Neu5Ac(b2-6)GalNAc. In a few lines:
as §1

The target in assay [22] is Neu5Gc(a2-3)Gal(b1-3)[Fuc(a1-4)]GlcNAc. Summed up: as §1
The target of assay [23] is Neu5Gc(a2-3)Gal(b1-4)[Fuc(a1-3)]GlcNAc. In a few lines:
as §1

For assay [24], the target named is Neu5Gc(a2-6)Gal(b1-4)GlcNAc. In a few lines: as §1

This note sets out measurements from the supplement of paper PMC8728848.

This is one part of a sample in which the strongest signals are shown more often than they occur.

B1: Codakine (Codakia orbicularis), Q3KVL7_9BIVA (protein)
chain: MKILVAVFLVLVVVGTAAAGCPDGWTQFLDLCYIYQSAKASWASAQSSCQALGGILAEPDTACENEVLIHMCRENGDAGSFGPWLGGQKVGGAWQWSSSGAAFDYLRWGPNEPNNSGGNEDCLHYNWLSWNDLRCHYQASYLCQRAAE
For the molecule B1, the “glycan array binding signal (z-score)” value in assay [1] was -0.26; in assay [2], -0.235; in [3] it was -0.342; in [4], 6.48; in [5], -0.321; in [6] it was -0.298. Besides, the “glycan array binding signal (z-score)” value was -0.203 in [7]; -0.419 in [8]; -0.3 in [9]; 4.02 in [10]; -0.239 in [11]; -0.317 in assay [12]. Moreover, the “glycan array binding signal (z-score)” value in assay [13] was -0.302; in [14] it was -0.276; in [15] it was 4.3; in assay [16], 0.449; in assay [17] it was -0.34; in [18], 4.82. In addition, the “glycan array binding signal (z-score)” value in assay [19] was 4.57; in [20], -0.224; in assay [21], -0.238; in [22], -0.265; in assay [23] it was -0.234; in assay [24], -0.289.
